Experimental data reported in PubChem BioAssay (EPA / NIEHS).
Values joined by “and” are separate entries in the source; they are usually repeats but may differ in a detail not shown here. Equal entries are not always repeated. Results filed as inconclusive are left out. Active and inactive are the calls of the source. The calls were made as follows, unless noted: active = hit-call score of the fitted dose curve at least 0.9, where 1 is the maximum; inconclusive = response in the unintended direction; inactive = score below 0.9.

target: Estrogen receptor (Homo sapiens) (UniProt P03372); assay: OT_ERa_GFPERaERE_0480: Odyssey Thera (OT) 8-hour HeLa Transcription Induction Assay for Estrogen Receptor (AID 2283381; active = hit-call score of the fitted dose curve at least 0.9, where 1 is the maximum; inactive = score below 0.9)
Procedure, shortened: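 HeLa cells dosed with compound and imaged by fluorescence microscopy at 8 h; GFP induction from an ERE reporter quantified by high-content image analysis and fitted as gain of signal against DMSO baseline.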

Sequence of Estrogen receptor (Homo sapiens) (P03372 whole entry, looked up): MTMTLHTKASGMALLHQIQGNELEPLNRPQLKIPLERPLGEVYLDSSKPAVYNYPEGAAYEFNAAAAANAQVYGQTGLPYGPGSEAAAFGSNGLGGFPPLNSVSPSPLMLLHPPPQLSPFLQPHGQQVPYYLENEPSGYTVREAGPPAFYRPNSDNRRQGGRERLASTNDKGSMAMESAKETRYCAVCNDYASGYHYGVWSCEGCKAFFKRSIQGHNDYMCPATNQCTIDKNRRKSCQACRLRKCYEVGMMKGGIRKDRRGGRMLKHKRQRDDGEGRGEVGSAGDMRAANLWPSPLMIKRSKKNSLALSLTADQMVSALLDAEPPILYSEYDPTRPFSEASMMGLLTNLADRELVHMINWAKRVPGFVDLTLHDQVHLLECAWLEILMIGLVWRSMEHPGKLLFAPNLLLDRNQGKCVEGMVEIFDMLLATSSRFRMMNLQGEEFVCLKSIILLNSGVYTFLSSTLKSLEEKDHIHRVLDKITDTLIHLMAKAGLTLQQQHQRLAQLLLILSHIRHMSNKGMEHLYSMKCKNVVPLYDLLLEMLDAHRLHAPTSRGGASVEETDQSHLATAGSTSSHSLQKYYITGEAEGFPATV

outcome, inactive:
CCCCCCCC(=O)OC, O=C(O)c1[nH]n(-c2ccc(S(=O)(=O)O)cc2)c(=O)c1N=Nc1ccc(S(=O)(=O)O)cc1, Oc1ccc(O)cc1, NC1CCCCC1, c1ccc2occc2c1, CN(C)CCCN(C)CCCN(C)C, CS(=O)(=O)c1ccc([C@@H](C[C@H]2CCC(=O)C2)C(=O)Nc2cnccn2)cc1Cl

target: Estrogen receptor (Homo sapiens) (UniProt P03372); assay: OT_ERa_GFPERaERE_0120: Odyssey Thera (OT) 2-hour HeLa Transcription Induction Assay for Estrogen Receptor (AID 2283382)
Procedure, shortened: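 HeLa cells were dosed with test chemical and read 2 hours later for GFP-ERα/ERE-linked fluorescent protein induction by fluorescence microscopy. Gain-of-signal was fitted relative to DMSO baseline, quantified by high content image analysis.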

outcome, inactive:
CCCCCCCC(=O)OC, O=C(O)c1[nH]n(-c2ccc(S(=O)(=O)O)cc2)c(=O)c1N=Nc1ccc(S(=O)(=O)O)cc1, Oc1ccc(O)cc1, NC1CCCCC1, c1ccc2occc2c1, CN(C)CCCN(C)CCCN(C)C, CS(=O)(=O)c1ccc([C@@H](C[C@H]2CCC(=O)C2)C(=O)Nc2cnccn2)cc1Cl

target: Bile acid receptor (Homo sapiens) (UniProt Q96RI1); assay: OT_FXR_FXRSRC1_0480: Odyssey Thera (OT) 8-hour HEK293T Protein-Complementation Assay for Farnesoid X receptor/SRC-1 Co-activator (AID 2283383)
Procedure, shortened: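 HEK293T cells expressing FXR and SRC-1 fused to reporter fragments were dosed with compound for 8 h; fluorescence from the reconstituted reporter marked co-activator recruitment. Gain of signal was fitted against the DMSO baseline.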

Sequence of Bile acid receptor (Homo sapiens) (Q96RI1 whole entry, looked up, the tested form may be a part): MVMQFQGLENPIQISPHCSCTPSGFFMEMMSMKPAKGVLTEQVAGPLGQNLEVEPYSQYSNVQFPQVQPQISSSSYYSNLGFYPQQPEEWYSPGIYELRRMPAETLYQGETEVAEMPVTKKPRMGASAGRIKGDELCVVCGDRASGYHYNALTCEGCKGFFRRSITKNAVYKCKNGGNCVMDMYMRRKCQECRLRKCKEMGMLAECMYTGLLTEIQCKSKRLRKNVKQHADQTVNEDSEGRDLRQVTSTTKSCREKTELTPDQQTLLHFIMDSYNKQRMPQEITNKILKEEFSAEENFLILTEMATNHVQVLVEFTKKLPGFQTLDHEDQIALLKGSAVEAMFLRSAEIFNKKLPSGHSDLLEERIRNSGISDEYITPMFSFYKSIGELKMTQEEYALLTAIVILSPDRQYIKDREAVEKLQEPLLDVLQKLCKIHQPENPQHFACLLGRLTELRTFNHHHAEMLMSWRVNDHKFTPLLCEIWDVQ

AC50, active:
CC(COCC(C)OC(=O)c1ccccc1)OC(=O)c1ccccc1 (configuration not stated) 19.4 µM, Nc1nc(Cl)nc2c1ncn2[C@H]1C[C@H](O)[C@@H](CO)O1 15.2 µM, CCCCC(CC)COP(=O)(OCC(CC)CCCC)OCC(CC)CCCC (configuration not stated) 15.6 µM

outcome, inactive:
CC(C)c1cccc(C(C)C)c1NC(=O)NS(=O)(=O)c1cc(C(C)(C)O)co1, CC(C)COC(=O)CCCCC(=O)OCC(C)C, O=C1c2c(O)cccc2Cc2cccc(O)c21, C=CCc1ccc(OC)c(OC)c1, CC(=O)S[C@H](C(=O)N[C@H]1Cc2ccccc2[C@H]2CCC[C@@H](C(=O)O)N2C1=O)C(C)C, Cc1cn([C@H]2C=C[C@@H](CO)O2)c(=O)[nH]c1=O

target: Bile acid receptor (Homo sapiens) (UniProt Q96RI1); assay: OT_FXR_FXRSRC1_1440: Odyssey Thera (OT) 24-hour HEK293T Protein-Complementation Assay for Farnesoid X receptor/SRC-1 Co-activator (AID 2283384)
Procedure, shortened: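 HEK293T cells were dosed with compound and read 24 h later by fluorescence intensity from protein-fragment complementation reporting FXR/SRC-1 co-activator interaction. Gain of signal was fitted relative to DMSO negative control as baseline.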

outcome, inactive:
CC(COCC(C)OC(=O)c1ccccc1)OC(=O)c1ccccc1 (configuration not stated), CC(C)c1cccc(C(C)C)c1NC(=O)NS(=O)(=O)c1cc(C(C)(C)O)co1, O=C(O)c1[nH]n(-c2ccc(S(=O)(=O)O)cc2)c(=O)c1N=Nc1ccc(S(=O)(=O)O)cc1, CC(C)COC(=O)CCCCC(=O)OCC(C)C, O=C1c2c(O)cccc2Cc2cccc(O)c21, c1ccc2occc2c1, O=C(O)c1cccnc1, C=CCc1ccc(OC)c(OC)c1, COC(=O)CCCC(=O)OC, CN(C)CCCN(C)CCCN(C)C

AC50, active:
Nc1nc(Cl)nc2c1ncn2[C@H]1C[C@H](O)[C@@H](CO)O1 21.1 µM, CCCCC(CC)COP(=O)(OCC(CC)CCCC)OCC(CC)CCCC (configuration not stated) 67.1 µM

target: Retinoic acid receptor RXR-alpha (Homo sapiens) (UniProt P19793); assay: OT_NURR1_NURR1RXRa_0480: Odyssey Thera (OT) 8-hour HEK293T Protein Complementation Assay for Nurr1/retinoid X receptor (RXR) (AID 2283385)
Procedure, shortened: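 HEK293T cells expressing Nurr1 and RXRα fused to reporter fragments were dosed with compound for 8 hours. Complex formation was read as fluorescence intensity and analysed as gain of signal against DMSO as baseline.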

Sequence of Retinoic acid receptor RXR-alpha (Homo sapiens) (P19793 whole entry, looked up, the tested form may be a part): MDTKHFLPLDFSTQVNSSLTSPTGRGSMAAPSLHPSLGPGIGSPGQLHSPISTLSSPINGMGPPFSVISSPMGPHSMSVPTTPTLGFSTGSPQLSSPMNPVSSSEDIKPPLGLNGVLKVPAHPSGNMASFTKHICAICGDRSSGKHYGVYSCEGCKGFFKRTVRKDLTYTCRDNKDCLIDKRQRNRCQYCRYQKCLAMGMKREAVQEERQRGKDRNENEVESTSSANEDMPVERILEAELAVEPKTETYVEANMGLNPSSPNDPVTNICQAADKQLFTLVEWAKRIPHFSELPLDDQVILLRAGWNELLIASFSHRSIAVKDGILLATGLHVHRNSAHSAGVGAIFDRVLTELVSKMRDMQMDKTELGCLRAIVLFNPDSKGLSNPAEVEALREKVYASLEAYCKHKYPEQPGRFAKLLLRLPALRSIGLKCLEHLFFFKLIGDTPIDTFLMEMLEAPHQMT

outcome, inactive:
CC(=O)CC(c1ccccc1)c1c(O)c2ccccc2oc1=O (configuration not stated), CCCCCCCC(=O)OC, CC(COCC(C)OC(=O)c1ccccc1)OC(=O)c1ccccc1 (configuration not stated), CC(C)(C)c1ccccc1, N[C@@H](Cc1c[nH]c2ccccc12)C(=O)O, CC(C)c1cccc(C(C)C)c1NC(=O)NS(=O)(=O)c1cc(C(C)(C)O)co1, O=C(O)c1[nH]n(-c2ccc(S(=O)(=O)O)cc2)c(=O)c1N=Nc1ccc(S(=O)(=O)O)cc1, Oc1ccccc1O, CC(C)COC(=O)CCCCC(=O)OCC(C)C, Oc1ccc(O)cc1, CCCC(=O)O, CO[C@@H]1COCC[C@@H]1N[C@@H]1CC[C@@](C(=O)N2CCc3ncc(C(F)(F)F)cc3C2)(C(C)C)C1, NC1CCCCC1, O=C1c2c(O)cccc2Cc2cccc(O)c21, C/C=C/c1ccc(OC)cc1, c1ccc2occc2c1, O=C1O[C@H]([C@H](O)CO)C(O)=C1O, O=C1NC(=O)C(c2ccccc2)(c2ccccc2)N1, C=CCc1ccc(OC)c(OC)c1, CCCCC(CC)COP(=O)(OCC(CC)CCCC)OCC(CC)CCCC (configuration not stated), COC(=O)CCCC(=O)OC, CN(C)CCCN(C)CCCN(C)C, CC(=O)S[C@H](C(=O)N[C@H]1Cc2ccccc2[C@H]2CCC[C@@H](C(=O)O)N2C1=O)C(C)C, Cc1cn([C@H]2C=C[C@@H](CO)O2)c(=O)[nH]c1=O, CS(=O)(=O)c1ccc([C@@H](C[C@H]2CCC(=O)C2)C(=O)Nc2cnccn2)cc1Cl

AC50, active:
Nc1nc(Cl)nc2c1ncn2[C@H]1C[C@H](O)[C@@H](CO)O1 50 µM and 41.2 µM, CC(=O)O[C@]1(C(C)=O)CC[C@H]2[C@@H]3C=C(Cl)C4=CC(=O)[C@@H]5C[C@@H]5[C@]4(C)[C@H]3CC[C@@]21C 28 µM
